Consider 18 molecules from PubChem BioAssay (EPA / NIEHS).

Structures are written as SMILES. Inconclusive results are not listed. Active and inactive are the calls of the source. How the source made its calls: active means hit-call score of the fitted dose curve at least 0.9, where 1 is the maximum; inconclusive means response in the unintended direction; inactive means score below 0.9.

The target in experiment [1] is Cellular tumor antigen p53 (Homo sapiens) (UniProt P04637). Nature of the experiment: TOX21_p53_BLA_p3_ratio: Tox21 HCT-116 p53 Agonism Beta-lactamase Assay, Ratio, Phase 3 (AID 2283596). In a few lines:
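HCT116 p53-bla cells (4000/well) given compound in DMSO (217-fold dilution) after 5 h, incubated 16 h at 37C. CCF4-AM substrate 2 h at room temperature; 460/530 nm emission ratio, gain fitted against DMSO.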

The nature of experiment [2]: TOX21_p53_BLA_p4_viability: Viability Assessment in the Tox21 HCT-116 p53 Agonism Beta-lactamase Assay, Phase 4 (AID 2283597).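 Further: hits lower the luminescence signal meaning cytotoxicity.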 In a few lines: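 HCT-116 p53-bla cells, 4000/well, dosed after 5 h attachment and incubated 16 h at 37 °C, 5% CO2. Viability from CellTiter-Glo ATP luminescence after 30 min at room temperature, taken after the beta-lactamase read; loss of signal indicates cytotoxicity.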

Experiment [3] addresses Cellular tumor antigen p53 (Homo sapiens) (UniProt P04637). Nature of the experiment: TOX21_p53_BLA_p5_ratio: Tox21 HCT-116 p53 Agonism Beta-lactamase Assay, Ratio, Phase 5 (AID 2283599). In a few lines: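 HCT-116 cells carrying a p53-inducible beta-lactamase reporter were seeded at 4000 cells/well and dosed after 5 h with compound in DMSO (217-fold dilution). After 16 h at 37C, CCF4-AM substrate was added for 2 h, and the 460/530 nm emission ratio was scored as gain-of-signal versus DMSO.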

A short description of experiment [4]: TOX21_p53_BLA_p5_viability: Viability Assessment in the Tox21 HCT-116 p53 Agonism Beta-lactamase Assay, Phase 5 (AID 2283600). The method in brief: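 HCT-116 p53 beta-lactamase reporter cells, 4000/well, were exposed to compound (pin transfer, 217-fold dilution) for 16 hours at 37C. Cellular ATP was read by CellTiter-Glo luminescence after 30 min at room temperature.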

For experiment [5], the target named is Cellular tumor antigen p53 (Homo sapiens) (UniProt P04637). Nature of the experiment: TOX21_p53_BLA_p4_ratio: Tox21 HCT-116 p53 Agonism Beta-lactamase Assay, Ratio, Phase 4 (AID 2283601). The method in brief:
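HCT116 cells carrying an inducible beta-lactamase reporter were plated at 4000 cells/well, rested 5 h, then exposed to compounds in DMSO (217-fold dilution) for 16 h at 37C. CCF4-AM substrate was loaded 2 h at room temperature; 460/530 nm emission ratio scored gain-of-signal versus DMSO.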

Experiment [6] can be described thus: Tanguay_ZF_120hpf_MORT_legacy: (Legacy) Oregon State University Tanguay Lab 120 Hour Post-fertilization zebrafish Assay for Mortality (AID 2283633). The method in brief:
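Dechorionated Tropical 5D wild-type zebrafish embryos, one per well from 6 hpf, static exposure in 0.64% DMSO at 28C until 120 hpf. Mortality scored as binary by brightfield microscopy at 24 and 120 hpf.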

Experiment [7] is described as follows: Tanguay_ZF_120hpf_YSE_legacy: (Legacy) Oregon State University Tanguay Lab 120 Hour Post-fertilization zebrafish Assay for Yolk Sac Edema (AID 2283634).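 On AC50: actives raise the incidence of yolk sac edema above the DMSO baseline.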 The method in brief:
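Dechorionated Tropical 5D wild-type zebrafish embryos were exposed statically, one per well, from 6 to 120 hpf at 28C in 0.64% DMSO. Yolk sac edema was scored present/absent by brightfield at 120 hpf, and dead embryos were excluded.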

A short description of experiment [8]: Tanguay_ZF_120hpf_AXIS_legacy: (Legacy) Oregon State University Tanguay Lab 120 Hour Post-fertilization zebrafish Assay for Body Axis Malformation (AID 2283635).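 On AC50: potency for an increased fraction of larvae scored with body axis malformation.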 In a few lines: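 Dechorionated wild-type Tropical 5D zebrafish embryos, one per well, statically exposed from 6 hpf to 120 hpf at 28C in 0.64% DMSO final. Body axis malformation scored present/absent by brightfield microscopy at 120 hpf; dead embryos excluded.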

Experiment [9] can be described thus: Tanguay_ZF_120hpf_EYE_legacy: (Legacy) Oregon State University Tanguay Lab 120 Hour Post-fertilization zebrafish Assay for Eye Malformation (AID 2283636).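 Further: binary presence or absence of eye malformation scored by brightfield in 120 hpf larvae.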 In a few lines:
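Dechorionated wild-type Tropical 5D zebrafish embryos were exposed statically from 6 hpf, one per well, to 120 hpf at 28C in sealed, foil-covered plates with 0.64% DMSO. Eye malformation was scored present/absent by brightfield microscopy against DMSO controls.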

Experiment [10] can be described thus: Tanguay_ZF_120hpf_SNOU_legacy: (Legacy) Oregon State University Tanguay Lab 120 Hour Post-fertilization zebrafish Assay for Snout Malformation (AID 2283637). In a few lines: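 Tropical 5D wild-type zebrafish embryos, dechorionated with pronase at 4 hpf, were exposed singly from 6 hpf to 120 hpf statically at 28C in 0.64% DMSO. Snout malformation was scored present/absent by brightfield microscopy, fitted against DMSO.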

Chain of Cellular tumor antigen p53 (Homo sapiens) (P04637 whole entry, looked up): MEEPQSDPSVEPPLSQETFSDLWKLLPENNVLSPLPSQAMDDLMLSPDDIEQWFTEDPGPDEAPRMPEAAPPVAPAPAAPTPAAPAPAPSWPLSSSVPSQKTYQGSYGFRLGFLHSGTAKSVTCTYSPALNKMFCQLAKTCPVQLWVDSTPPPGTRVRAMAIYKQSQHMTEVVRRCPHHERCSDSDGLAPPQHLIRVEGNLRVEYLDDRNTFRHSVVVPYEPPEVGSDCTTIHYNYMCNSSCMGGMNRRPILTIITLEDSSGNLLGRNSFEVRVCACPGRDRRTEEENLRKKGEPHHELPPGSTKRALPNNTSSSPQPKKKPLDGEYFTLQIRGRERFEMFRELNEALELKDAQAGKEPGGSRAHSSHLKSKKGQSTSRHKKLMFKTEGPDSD

Turning to `ClC1=C(Cl)[C@]2(Cl)[C@@H]3[C@@H](Cl)[C@H]4O[C@H]4[C@@H]3C1(Cl)C2(Cl)Cl`, the result in [1], in experiment [3], in [4], in experiment [6], in experiment [7] and in [8] was inactive. Moreover, the call in [9] and in experiment [10] was inactive. The AC50 (usually the concentration giving half of the maximal activity seen) in experiment [2] is 65.1 µM (active); in experiment [5], 72.3 µM (active).
Turning to `O=C(NC(=O)c1c(F)cccc1F)Nc1cc(Cl)c(OC(F)(F)C(F)F)c(Cl)c1`, the outcome in [1], in [2], in experiment [3], in experiment [4], in experiment [5] and in experiment [6] was inactive. The result in [7], in experiment [8], in experiment [9] and in experiment [10] was inactive.
For `CC(C)(O)C(=O)Nc1ccc([N+](=O)[O-])c(C(F)(F)F)c1`, the outcome in [1], in experiment [2], in experiment [3], in experiment [4], in experiment [5] and in experiment [6] was inactive. Besides, in experiment [7], the outcome was inactive. Besides, the AC50 was 6.35 µM (active) in experiment [8], 21.7 µM (active) in experiment [9] and 7.43 µM (active) in experiment [10].
For the molecule `CN(C)c1nc(=O)n(C2CCCCC2)c(=O)n1C`, the result in experiment [6], in experiment [7], in [8], in [9] and in experiment [10] was inactive.
Regarding `Cc1cc2c3c(c1)C(c1ccccc1)=N[C@@H](NC(=O)c1ccncc1)C(=O)N3CC2`, the outcome in experiment [5], in [6], in experiment [7], in [8], in [9] and in experiment [10] was inactive.
`CCCN(CCC)N=O`: the result in [1], in experiment [2], in experiment [3], in experiment [5], in [6] and in experiment [7] was inactive. Further, the call in [8], in experiment [9] and in [10] was inactive.
As to `CCCCCCOC(=O)c1ccccc1C(=O)OCCCCCC`, the result in [3], in experiment [4], in experiment [5], in experiment [6], in experiment [7] and in experiment [9] was inactive. Moreover, the outcome in experiment [10] was inactive.
Consider `CC#Cc1cc(C)nc(Nc2ccccc2)n1`, for which the result in [2], in experiment [4], in experiment [5], in experiment [6], in experiment [7] and in [9] was inactive. The molecule was classed as inactive in experiment [10].
With `CC1=C2C[C@H]3[C@@H](CC=C4C[C@@H](O)CC[C@@]43C)[C@@H]2CC[C@]12O[C@@H]1C[C@H](C)CN[C@H]1[C@H]2C`, the result in [1], in experiment [3], in [4], in experiment [5], in experiment [6] and in experiment [9] was inactive. The AC50 was 17.2 µM (active) in experiment [7], 0.33 µM (active) in [8] and 21 µM (active) in experiment [10].
In the case of `N#Cc1ccc(N(CC(N)=O)CC(F)(F)F)cc1C(F)(F)F`, the molecule was called inactive in experiment [2], in experiment [3], in experiment [4], in experiment [6], in experiment [7] and in [8]. Also, the result in experiment [9] and in experiment [10] was inactive.
Regarding `C=CC(N)=O`, the outcome in experiment [1], in experiment [3], in [4], in experiment [5], in experiment [6] and in experiment [7] was inactive. For the same molecule, the molecule was classed as inactive in experiment [8], in experiment [9] and in [10].
Consider `O=C(O)C(F)(F)C(F)(F)C(F)(F)C(F)(F)C(F)(F)C(F)(F)C(F)(F)C(F)(F)C(F)(F)F`, for which the result in [1], in experiment [2], in experiment [3], in experiment [4], in experiment [5] and in experiment [6] was inactive. The result in experiment [7], in experiment [8] and in experiment [10] was inactive.
Regarding `Cc1cc(O)ccc1Cl`, the result in experiment [1], in experiment [2], in experiment [3], in experiment [4], in [5] and in experiment [6] was inactive. In addition, the molecule was called inactive in experiment [8], in experiment [9] and in [10].
For the molecule `O=C(NC(=O)c1cc(F)c(F)cc1Cl)Nc1cc(F)ccc1N1CCC(C(=O)O)CC1`, the result in experiment [1], in experiment [2], in [5], in experiment [6], in experiment [7] and in [8] was inactive. Further, the molecule was classed as inactive in experiment [9] and in experiment [10].
Regarding `Cc1ccccc1O`, the outcome in [1], in experiment [2], in experiment [3], in [5], in [6] and in experiment [7] was inactive. Moreover, the molecule was classed as inactive in [9] and in experiment [10].
In the case of `CCSC(=O)N(CC)C1CCCCC1`, the molecule was classed as inactive in experiment [6], in experiment [7], in [8] and in [10].
As to `CCOCCOC(C)=O`, the outcome in experiment [1], in experiment [2], in experiment [3], in [4], in experiment [5] and in [7] was inactive. Further, the call in [8] and in experiment [10] was inactive.
`Cc1ccccc1CO[C@@H]1C[C@@]2(C(C)C)CC[C@]1(C)O2`: the molecule was classed as inactive in experiment [7], in [8], in [9] and in experiment [10].
